According to PubChem BioAssay (Tox21):
Where “and” joins values, the source holds several entries; their conditions need not be identical. Identical values can stand only once. Inconclusive results are not listed. A structure can be active in one record and inactive in another. Calls of active or inactive are those of the source. Unless noted, calls follow the shape of the dose curve; as a rule, active = well fitted curve in the direction sought with a large enough effect in the repeat runs; inconclusive = weak or mixed curves; inactive = no such curve, though single readings can be large; an effect the other way counts as inactive or inconclusive.

What was measured:
[1] = A CellTox Green Cytotoxicity Assay to monitor cytotoxicity in HepG2 cells - 32 hour (AID 1224883); also: nearly all actives have a fitted effect of over 50% in size; also: potency is read from the fitted curve at half-maximal effect
How it was run: (§1)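 Real-time cytotoxicity: fluorescence of a cell-impermeant cyanine dye binding DNA of dead HepG2 cells, measured repeatedly (0–40 h) during compound exposure at 37 C. Cells seeded 600/well with reagent, dosed after 5 h.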

[2] = A CellTox Green Cytotoxicity Assay to monitor cytotoxicity in HEK293 cells - 8 hour (AID 1224884); also: nearly all actives have a fitted effect of over 35% in size
How it was run: (§2)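 Fluorescence from a DNA-binding dye excluded by viable cells was measured repeatedly in the same HEK293 wells (600 cells/well) during continuous compound exposure at 37 C. Each assay gives one read point: 0, 8, 16, 24, 32 or 40 h.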

[3] = qHTS RealTime-Glo MT Cell Viability Assay in HepG2 cells - 16 hour (AID 1224885); also: nearly all actives have a fitted effect of over 50% in size
How it was run: (§3)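 HepG2 cells were seeded at 600 cells/well together with NanoLuc luciferase and a cell-permeant prosubstrate, preincubated 5 h at 37 C/5% CO2, then pin-dosed with compounds in DMSO. Nonlytic luminescence from viable cells was read at each time point.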

[4] = qHTS RealTime-Glo MT Cell Viability Assay in HEK293 cells - 24 hour (AID 1224886); also: nearly all actives have a fitted effect of over 50% in size; also: potency is read from the fitted curve at half-maximal effect
How it was run: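 HEK293 cells were seeded at 600 cells/well together with NanoLuc luciferase and cell-permeant prosubstrate, preincubated 5 h at 37 C/5% CO2, then given compound in DMSO by pintool. Luminescence from viable-cell prosubstrate reduction was read repeatedly over 40 h.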

[5] = qHTS RealTime-Glo MT Cell Viability Assay in HEK293 cells - 8 hour (AID 1224887); also: nearly all actives have a fitted effect of over 50% in size; also: potency is read from the fitted curve at half-maximal effect
How it was run: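 Luminescence, which tracks viable cell number through reduction of the prosubstrate to a NanoLuc substrate, was read over continuous 37 C culture. Cells (600/well) were premixed with reagent and rested 5 h before 23 nL of compound in DMSO was pinned.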

[6] = A CellTox Green Cytotoxicity Assay to monitor cytotoxicity in HEK293 cells - 16 hour (AID 1224888); also: nearly all actives have a fitted effect of over 35% in size
How it was run: as §2

[7] = qHTS RealTime-Glo MT Cell Viability Assay in HepG2 cells - 0 hour (AID 1224889); also: nearly all actives have a fitted effect of over 50% in size; also: potency is read from the fitted curve at half-maximal effect
How it was run: as §3

[8] = A CellTox Green Cytotoxicity Assay to monitor cytotoxicity in HepG2 cells - 8 hour (AID 1224890); also: nearly all actives have a fitted effect of over 45% in size
How it was run: as §1

[9] = qHTS assay to identify small molecule antagonists of the estrogen receptor alpha (ER-alpha) signaling pathway using the BG1 cell line in the presence of 0.1 nM 17-beta-estradiol - cell viability counter screen (AID 1259241); also: nearly all actives have a fitted effect of over 40% in size
How it was run: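 VM7Luc4E2 cells (endogenous ER-alpha, 4×ERE-luciferase), hormone-starved 5 days in charcoal-stripped FBS, were treated with compounds plus 0.1 nM 17beta-estradiol for 22 hr at 37C; viability read in same wells as CellTiter-Fluor live-cell protease fluorescence.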

[10] = qHTS assay to identify small molecule antagonists of the androgen receptor (AR) signaling pathway using the MDA cell line in the presence of 0.5 nM R1881 - cell viability counter screen (AID 1259242); also: nearly all actives have a fitted effect of over 45% in size; also: potency is read from the fitted curve at half-maximal effect
How it was run: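 Live-cell protease activity was measured by CellTiter-Fluor fluorescence after 30 min. Before that, MDA-kb2 MMTV-luciferase cells had 16 hr at 37C without CO2, exposed to test compounds and 0.5 nM R1881 final.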

[11] = qHTS assay to identify small molecule phospholipidosis (PLD) inducers (AID 1259344; active = well fitted curve in the direction sought with a large enough effect; an effect the other way counts as inactive or inconclusive)
How it was run: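 After 4 h attachment on collagen I, HepG2 cells were dosed with compound alongside LipidTOX Red, kept 24 h at 37 C, fixed, and imaged for lamellar phospholipid pits.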

[12] = qHTS assay to identify small molecule HDAC inhibitors (AID 1259364); also: top concentration of the series differs between compounds; nearly all actives have a fitted effect of over 45% in size
How it was run: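 Luminescence read after 30 min room-temperature HDAC-Glo incubation measures cellular class I/II HDAC activity. Compounds were applied for 2 hr at 37 C to HCT-116 wild-type cells seeded the day before.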

[13] = qHTS assay to identify small molecule agonists of the sonic hedgehog signaling (Shh) pathway - cell viability counter screen (AID 1259366); also: nearly all actives have a fitted effect of over 50% in size
How it was run: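 NIH/3T3-derived 3T3 Gli1-Luc cells (stable Gli1-responsive firefly luciferase reporter) were seeded, rested 4 hr at 37 C/5% CO2, then exposed to compounds in DMSO for 24 hr; viability was read by CellTiter-Fluor fluorescence in the same wells.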

[14] = qHTS assay to identify small molecule antagonists of the sonic hedgehog signaling (Shh) pathway - cell viability counter screen (AID 1259367); also: nearly all actives have a fitted effect of over 55% in size
How it was run: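 Conditioned medium drove Shh signaling in 3T3 Gli1-Luc cells exposed to compounds at 37C and 5% CO2. Viability was determined from CellTiter-Fluor fluorescence, with reagent incubated 1 hr after 23 hr of treatment.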

[15] = qHTS assay to identify small molecule agonists of the sonic hedgehog signaling (Shh) pathway (AID 1259368; calls by dose curve; also: series mostly up to about 92 µM; nearly all actives have a fitted effect of over 15% in size)
How it was run: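 Luminescence was read after 30 min at room temperature with luciferase reagent. Before that, 3T3Gli1-Luc cells (NIH/3T3 clone, stable Gli1-Luc reporter; 2,000/well) were exposed to compounds for 24 hr at 37C, 5% CO2, compounds being added 4 hr post-plating.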

[16] = A CellTox Green Cytotoxicity Assay to monitor cytotoxicity in HepG2 cells - 0 hour (AID 1224882); also: nearly all actives have a fitted effect of over 35% in size
How it was run: as §1

[17] = qHTS assay to identify small molecule HDAC inhibitors - cell viability counter screen (AID 1259365)
How it was run: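 Wild-type HCT-116 cells were seeded at 1,500 per well, incubated overnight at 37 C, then exposed to compounds in DMSO for 2hr. Viability was read by CellTiter-Glo luminescence after 30min at room temperature.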

[18] = biological target: Androgen receptor (Homo sapiens) (UniProt P10275); experiment: qHTS assay to identify small molecule antagonists of the androgen receptor (AR) signaling pathway using the MDA cell line in the presence of 0.5 nM R1881 (AID 1259243); also: nearly all actives have a fitted effect of over 50% in size
Sequence of Androgen receptor (Homo sapiens) (P10275 whole entry, looked up): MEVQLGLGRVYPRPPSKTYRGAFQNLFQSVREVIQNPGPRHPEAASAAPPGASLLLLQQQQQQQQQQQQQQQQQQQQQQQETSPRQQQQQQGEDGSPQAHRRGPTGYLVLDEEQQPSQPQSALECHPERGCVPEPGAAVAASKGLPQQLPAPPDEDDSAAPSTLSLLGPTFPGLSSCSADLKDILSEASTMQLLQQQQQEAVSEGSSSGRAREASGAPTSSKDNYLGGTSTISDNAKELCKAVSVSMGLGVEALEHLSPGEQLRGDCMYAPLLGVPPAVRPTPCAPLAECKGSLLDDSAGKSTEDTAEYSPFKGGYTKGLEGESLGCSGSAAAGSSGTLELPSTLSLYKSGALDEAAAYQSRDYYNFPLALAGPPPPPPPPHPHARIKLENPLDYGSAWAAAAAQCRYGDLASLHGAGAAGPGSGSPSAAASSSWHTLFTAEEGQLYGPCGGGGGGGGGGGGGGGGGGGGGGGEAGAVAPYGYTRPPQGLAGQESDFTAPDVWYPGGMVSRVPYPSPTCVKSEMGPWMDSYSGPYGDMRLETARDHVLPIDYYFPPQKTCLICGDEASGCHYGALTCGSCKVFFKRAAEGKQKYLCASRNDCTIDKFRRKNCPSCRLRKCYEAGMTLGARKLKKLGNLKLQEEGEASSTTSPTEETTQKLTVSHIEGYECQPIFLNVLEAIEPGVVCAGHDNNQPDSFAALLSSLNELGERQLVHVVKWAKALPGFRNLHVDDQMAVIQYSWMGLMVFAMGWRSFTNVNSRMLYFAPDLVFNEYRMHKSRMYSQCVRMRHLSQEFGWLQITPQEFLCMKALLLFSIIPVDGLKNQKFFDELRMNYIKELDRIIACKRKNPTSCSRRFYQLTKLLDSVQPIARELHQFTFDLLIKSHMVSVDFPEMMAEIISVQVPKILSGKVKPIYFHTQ
How it was run: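 Luminescent reporter readout (ONE-Glo, 30 min, room temperature) after 16 hr co-treatment of MDA-kb2 cells with test compounds and 0.5 nM R1881 final, at 37C without CO2. The MMTV-driven luciferase responds to both AR and GR.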

[19] = biological target: Estrogen receptor (Homo sapiens) (UniProt P03372); experiment: qHTS assay to identify small molecule antagonists of the estrogen receptor alpha (ER-alpha) signaling pathway using the BG1 cell line in the presence of 0.1 nM 17-beta-estradiol (AID 1259244); also: nearly all actives have a fitted effect of over 50% in size
Sequence of Estrogen receptor (Homo sapiens) (P03372 whole entry, looked up): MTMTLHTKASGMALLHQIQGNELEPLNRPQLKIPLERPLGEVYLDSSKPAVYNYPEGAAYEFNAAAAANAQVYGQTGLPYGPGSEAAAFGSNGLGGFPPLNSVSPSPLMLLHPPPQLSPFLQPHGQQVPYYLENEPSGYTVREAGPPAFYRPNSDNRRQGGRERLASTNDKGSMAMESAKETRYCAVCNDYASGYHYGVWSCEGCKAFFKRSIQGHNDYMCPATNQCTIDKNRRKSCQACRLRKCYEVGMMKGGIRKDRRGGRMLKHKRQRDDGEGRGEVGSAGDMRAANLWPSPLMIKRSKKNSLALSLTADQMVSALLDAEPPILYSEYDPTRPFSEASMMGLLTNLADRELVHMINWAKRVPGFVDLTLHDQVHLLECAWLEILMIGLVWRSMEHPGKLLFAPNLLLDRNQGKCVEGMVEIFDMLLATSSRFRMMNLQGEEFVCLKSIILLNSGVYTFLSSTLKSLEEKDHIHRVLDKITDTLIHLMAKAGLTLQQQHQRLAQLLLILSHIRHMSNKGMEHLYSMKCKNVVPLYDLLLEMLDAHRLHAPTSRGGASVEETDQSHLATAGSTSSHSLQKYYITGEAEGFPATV
How it was run: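 Luciferase luminescence (ONE-Glo, 30 min at room temperature) was read after 22 hr at 37C exposure to compounds plus 17beta-estradiol at 0.1 nM final. Cells were VM7Luc4E2 with endogenous ER-alpha and an ERE-driven luciferase, pre-cultured 5 days in hormone-depleted medium.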

Measured: Potency

Cc1ncc(CO)c(CO)c1O
not listed: [16] | [17] | [18] | [19]
inactive: all other assays above

CC(COCC(C)OC(=O)c1ccccc1)OC(=O)c1ccccc1 (centres undefined)
not listed: [2] | [4] | [5] | [11] | [17] | [18] | [19]
inactive: all other assays above

COc1ccc(N)c(OC)c1
not listed: [4] | [11] | [14] | [16] | [18] | [19]
inactive: all other assays above

CC(C)(CO)CO
not listed: [6] | [11] | [16]
inactive: all other assays above

O=Cc1ccc(CO)o1
not listed: [2] | [4] | [11] | [16] | [18]
inactive: all other assays above

COc1ccc([C@@H]2CC(=O)c3c(O)cc(O[C@@H]4O[C@H](CO[C@@H]5O[C@@H](C)[C@H](O)[C@@H](O)[C@H]5O)[C@@H](O)[C@H](O)[C@H]4O)cc3O2)cc1OC
not listed: [2] | [4] | [11] | [16] | [18] | [19]
inactive: all other assays above

COc1ccc2cc3[n+](cc2c1OC)CCc1cc2c(cc1-3)OCO2
active: [4] 4.4 µM and 10.7 µM | [10] 10.6 µM
not listed: [5] | [9] | [18] | [19]
inactive: all other assays above

CC(=O)OC(C)(C)C1CC=C(C)CC1 (centres undefined)
not listed: [2] | [4] | [6] | [11] | [18] | [19]
inactive: all other assays above

COC(=O)/C=C\C(=O)OC
not listed: [4] | [11] | [18] | [19]
inactive: all other assays above

O=c1n(CCCN2CCN(c3cccc(Cl)c3)CC2)nc2ccccn12
active: [4] 13.8 µM and 16.9 µM | [5] 11 µM and 10.7 µM
49 µM (active) and inactive: [7]
not listed: [6] | [16] | [18] | [19]
inactive: all other assays above

O=C(O)C1=NN(c2ccc(S(=O)(=O)O)cc2)C(=O)C1
not listed: [2] | [4] | [11] | [16] | [17] | [18] | [19]
inactive: all other assays above

C[Si](C)(C)N[Si](C)(C)C
not listed: [6] | [11] | [17] | [18]
inactive: all other assays above

CC(C)(C)NC[C@H](O)COc1nsnc1N1CCOCC1
not listed: [17] | [18] | [19]
inactive: all other assays above

N#CCC(=O)O
not listed: [2] | [4] | [11] | [16] | [17] | [18] | [19]
inactive: all other assays above

OCCOCCOCCOCCOCCO
not listed: [4] | [11] | [16] | [18] | [19]
inactive: all other assays above

Nc1nc(N)c2nc(-c3ccccc3)c(N)nc2n1
active: [1] 49.5 µM and 49 µM
not listed: [4] | [13]
inactive: all other assays above

CCCN(CCC)C(=O)SCC
not listed: [2] | [11] | [16]
inactive: all other assays above

CN1Cc2c(N)cccc2C(c2ccccc2)C1 (centres undefined)
not listed: [4] | [16] | [17] | [18] | [19]
inactive: all other assays above

CC(=O)CC(=O)N(C)C
not listed: [4] | [6] | [11] | [18] | [19]
inactive: all other assays above

CC(C)c1ccc(C(C)C)cc1
not listed: [2] | [4] | [11] | [16] | [18]
inactive: all other assays above

CC/C(C)=N/O
not listed: [2] | [6] | [11] | [17] | [18] | [19]
inactive: all other assays above

CCOC(=O)CC(=O)OCC
not listed: [2] | [4] | [11] | [16] | [18] | [19]
inactive: all other assays above

COC(=O)CCCCC(=O)OC
not listed: [2] | [11] | [18]
inactive: all other assays above

CC(=O)C(C)C
not listed: [2] | [4] | [11] | [17] | [18]
inactive: all other assays above

CC(=O)c1nccs1
not listed: [6] | [11] | [16] | [17] | [18] | [19]
inactive: all other assays above
